# Hits are enriched below; roughly 4.2% of the tested compounds scored in any of these assays.
# Ec RNAP inh = Escherichia coli RNA polymerase inhibition; P0A8V2; E. coli RNA polymerase, fluorescence transcription assay; inhibition, %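 (tested at 10 µM)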; 62,000 compounds, 0.2% hits; AID 559; in the data active = inhibition above about 20%;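 also: 0% = enzyme without compound and 100% = no enzyme blank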
# Cav3 T inh = inhibitors of human Cav3.2 T-type calcium channel | AID 449739 | O95180 | 100,000 compounds, 4% hits | Cav3.2-expressing cells, Fluo-4 calcium fluorescence FDSS; stronger effect = lower value | B-score at 10 µM;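 active = single-dose well whose peak fluorescence ratio is a statistical outlier from its plate by either plate-standardised score or position-corrected B-score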
# Mac1 fbg inh = CD11b/CD18-fibrinogen binding inhibition; K562 CD11b/CD18 adhesion to fibrinogen, ATPlite luminescence; Mn2+ added to activate the integrin; inhibition, % at 10 µM; 93,000 compounds, 0.54% hits; AID 1497; P05107+P11215;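 active = primary inhibition of 50% or more at 10 µM, then 40% or more on retest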
# Target sequence (P05107 whole entry, looked up, other chains not shown): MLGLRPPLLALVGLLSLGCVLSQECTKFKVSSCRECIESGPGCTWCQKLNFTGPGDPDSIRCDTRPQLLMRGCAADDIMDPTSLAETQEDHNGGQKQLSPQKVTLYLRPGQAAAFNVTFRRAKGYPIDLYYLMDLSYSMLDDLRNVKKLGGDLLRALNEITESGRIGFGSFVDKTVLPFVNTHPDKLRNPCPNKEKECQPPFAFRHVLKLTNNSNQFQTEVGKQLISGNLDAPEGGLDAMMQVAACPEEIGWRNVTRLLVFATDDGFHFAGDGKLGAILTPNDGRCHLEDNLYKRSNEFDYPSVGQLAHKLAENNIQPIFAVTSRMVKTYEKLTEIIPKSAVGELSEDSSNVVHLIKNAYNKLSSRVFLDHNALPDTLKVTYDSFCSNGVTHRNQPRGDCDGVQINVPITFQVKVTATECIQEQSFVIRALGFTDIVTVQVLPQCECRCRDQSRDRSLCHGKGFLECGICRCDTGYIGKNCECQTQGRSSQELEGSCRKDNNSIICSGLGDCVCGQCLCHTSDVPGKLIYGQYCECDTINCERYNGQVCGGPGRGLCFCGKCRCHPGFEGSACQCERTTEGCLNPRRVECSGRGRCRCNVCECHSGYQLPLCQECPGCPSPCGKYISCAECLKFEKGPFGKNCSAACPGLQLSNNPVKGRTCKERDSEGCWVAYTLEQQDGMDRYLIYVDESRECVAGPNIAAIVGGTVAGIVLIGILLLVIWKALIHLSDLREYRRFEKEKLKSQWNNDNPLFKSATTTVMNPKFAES
# CD11b adhes enh = CD11b/CD18-fibrinogen binding enhancement; K562 CD11b/CD18 adhesion to fibrinogen, ATPlite luminescence; AID 1499; activation, % at 10 µM; 93,000 compounds, 0.07% hits; P05107+P11215;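 active = 10 µM primary screen giving 50% or more activity, confirmed by 40% or more on retest at that dose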
# PTK2B oligo ant = antagonists of human Pyk2 oligomerization. 99,000 compounds, 0.83% hits. Q14289. Q293 cells, Pyk2 FERM NanoBiT luminescence; stronger effect = lower value. z-score (the deposit names both 25 µM and 10 µM);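 active = Z-score of -3 or lower, scaled per plate to the spread of control and sample wells; inactive = z-score above -3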;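 also: negative z-score means lost luminescence so less FERM oligomerization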
# * = called active by the depositor; x = no result shown.
SMILES,Ec RNAP inh,Cav3 T inh,Mac1 fbg inh,CD11b adhes enh,PTK2B oligo ant
CCOc1ccc(OCCSc2nc3ccccc3[nH]2)cc1,x,-0.815,x,x,-0.48
CCCN(CCC)C(=O)CSc1nc2n[nH]c(C)c2c(=N)n1-c1ccc(OCC)cc1,-0.2,-6.25*,15.4,4.8,-2.1
CCOC(=O)CSc1nc2c(sc(=S)n2Cc2ccco2)c(=O)n1-c1ccccc1,-3.6,-3.87*,x,x,-1.62
Cc1cc(Cl)ccc1OCc1n[nH]c(=S)n1C1CCCCC1,x,-0.745,25.4,-1.7,-0.44
CC(C(=O)N1c2ccccc2CCc2ccccc21)n1nnc(-c2ccc(N(C)C)cc2)n1 (configuration not stated),x,-5.46*,x,x,-0.69
CCn1c2ccccc2c2nc3cc(S(=O)(=O)N4CCOCC4)ccc3nc21,13.3,x,57.4*,-3.8,-1.55
COc1ccc2c(c1)[nH]c1c(N3CCN(Cc4ccc5c(c4)OCO5)CC3)ncnc12,0.2,x,82.8*,-11.8,-2.86
COc1cc2c(cc1OC)C1Cc3ccc(OC)c(OC)c3C[N+]1([O-])CC2 (configuration not stated),x,0.21,x,x,x
O=C(Nc1ccccc1-c1ccccc1)C1CCCN(c2ncccn2)C1 (configuration not stated),7.7,-0.511,-4.9,-1.5,-0.62
O=C(Nc1ccn(Cc2ccccc2F)n1)c1ccc(COc2cccc(Br)c2)cc1,x,-7.33*,15.8,-5.0,0.68
COc1ccc(Cc2nc(C(=O)Nc3ccc(F)cc3)cs2)cc1,x,-4.11,82.2*,-5.9,2.03
O=C(Nc1ccn(Cc2ccccc2F)n1)c1ccc(COc2cc(Cl)ccc2Cl)o1,x,-4.91*,x,x,-0.56
CCN1CCc2nc(NC(=O)c3ccccc3)sc2C1,x,x,-2.2,-6.5,1.32
CCCCNc1nc(-c2ccccc2)c(C(=O)OCC)cc1C#N,x,-4.2,x,x,-0.7
CCOC(=O)Cc1csc(NC(=O)c2cccc(N3C(=O)CCC3=O)c2)n1,3.5,0.0111,-12.3,-4.4,0.46
O=C1c2ccccc2S(=O)(=O)c2cc(C(=O)N3CCC(N4CCCC4)CC3)ccc21,x,0.215,x,x,x
COC(=O)C(NC(=O)c1ccccc1)(Nc1nc(C)cs1)C(F)(F)F (configuration not stated),x,0.818,-5.0,-3.3,0.52
Cc1ccc2nc(SCC(=O)Nc3cc([N+](=O)[O-])ccc3F)[nH]c2c1,x,x,0.8,-0.8,x
COC(=O)[C@@]1(Cc2ccc(OC)cc2)[C@H]2c3cc(C(=O)N4CCCC4)n(CCSCCO)c3C[C@H]2CN1C(=O)c1ccccc1,x,-0.00882,x,x,x
Cn1c(=O)c2c(nc(CN3CCN(c4cccc(Cl)c4)CC3)n2CCc2ccccc2)n(C)c1=O,x,-2.44,x,x,-0.32
O=C(c1ccccc1Nc1ccc(SC(F)F)cc1)N1CCCCC1,x,-7.05*,x,x,-0.82
COC(=O)c1sccc1NC(=O)CSc1ccccc1NS(=O)(=O)c1ccc(Cl)cc1,x,-6.05*,x,x,-1.8
COc1ccccc1NC(=O)Cc1noc(CSc2cccc[n+]2[O-])n1,x,1.32,-3.1,-2.7,0.32
COCCNC(=O)C(c1ccccc1)N(Cc1cccs1)C(=O)Cn1nnc2ccccc21 (configuration not stated),2.5,1.58,3.9,2.9,-1.05
Cc1c(N2C(=O)/C(=C\c3ccc(N(C)C)cc3)N(C)C2=S)c(=O)n(-c2ccccc2)n1C,x,x,-6.9,10.6,x
SMILES,Ec RNAP inh,Cav3 T inh,Mac1 fbg inh,CD11b adhes enh,PTK2B oligo ant
CC(=O)Nc1ccc(Oc2cc(C#N)c(C#N)cc2N2CCCCCC2)cc1,5.1,-3.81*,x,x,-1.91
COc1c(O)cccc1[C@H](O)C1CCN(CCc2ccc(F)cc2)CC1,x,0.26,x,x,x
CC1CC(C)(C)NC(=S)N1CCCC(=O)N1CCN(c2ccccc2F)CC1 (configuration not stated),x,x,x,x,0.29
O=C1c2cccc3cccc(c23)C(=O)N1CC1CCN(S(=O)(=O)c2ccc(F)cc2)CC1,x,x,11.1,-2.1,x
O=S(=O)(N/N=C1/CCCc2ccccc21)c1ccc(Br)cc1,x,-4.17*,x,x,-0.16
CCOc1cc(-c2nn3cnnc3s2)cc(OCC)c1OCC,9.1,-0.43,-17.7,-1.8,-0.32
Cc1ccc(C(c2nnnn2C(C)(C)C)N2CCC(C)CC2)cc1 (configuration not stated),x,-2.67,x,x,0.41
Clc1ccc(CSc2nnnn2-c2ccc3c(c2)OCO3)c(Cl)c1,x,-3.45*,27.3,-0.2,-1.49
N#Cc1nc(COc2ccccc2)oc1N1CCC(Cc2ccccc2)CC1,5.8,-5.62*,3.8,-5.2,0.8
CC1CCN(S(=O)(=O)c2ccc(NC(=O)CN3CCN(c4ccccc4)CC3)cc2)CC1,1.8,-0.374,4.5,-2.0,-0.56
C[N+]1(C)CCCC(OC(=O)C(O)(c2ccccc2)c2ccccc2)C1 (configuration not stated),x,-4.52*,x,x,x
Cc1cccc(CCN2CCC(C(=O)c3ccc(NS(C)(=O)=O)cc3)CC2)n1,x,-0.8,x,x,x
Cc1cccc(N2CCN(C(=O)c3cc4c(=O)n(C)c5ccccc5c4n3C)CC2C)c1 (configuration not stated),2.0,-4.41*,5.6,-2.6,x
O=C(NCC1CCCO1)c1ccc2c(c1)S(=O)(=O)c1ccccc1C2=O (configuration not stated),x,0.859,x,x,x
COc1ccc(CNC(=O)c2noc3c2CCCC3)cc1,-6.7,-5.45*,-22.7,-1.3,0.96
OC(Cn1cncn1)(c1ccccc1)c1ccccc1,x,1.03,-22.9,-0.4,0.06
Fc1ccc(C(c2ccc(F)cc2)N2CCN(C/C=C/c3ccccc3)CC2)cc1,9.1,-4.55*,x,x,x
C=C(C)COc1ccc(-c2[nH]ncc2Oc2ccccc2OCC)c(O)c1,5.1,-0.456,99.5,-11.5,1.11
COc1ccc(CCNC(=O)NC23CC4CC(CC(C4)C2)C3)cc1OC,x,0.395,14.4,2.9,0.53
COc1ccc(/C=N/NC(=O)OC(C)(C)C)cc1OC,x,x,-14.1,-2.1,x
CCOC(=O)c1c(C)nc2sc(C(=O)Nc3ccc(OC)cc3)c(N)c2c1-c1ccc(OC)cc1,x,-4.85*,3.2,-1.1,-2.41
CCOc1cc(N2CCOCC2)c(OCC)cc1NC(=O)c1ccc(OCc2c(C)noc2C)c(OC)c1,x,x,0.8,8.4,x
O=S(=O)(NCCSCc1ccc(Cl)cc1Cl)c1ccc2c(c1)OCCO2,x,-4.51*,3.6,-7.4,-2.26

# Screening results deposited in PubChem BioAssay by several laboratories.
